HP1b binding inh: HTS for Inhibitors of HP1-beta Chromodomain Interactions with Methylated Histone Tails; Chromobox protein homolog 1 (Homo sapiens), P83916; AlphaScreen HP1-beta / biotin-H3K9me3 peptide binding; 0.56% of 390,000 active; AID 540317, 2011; Potency, µM (highest dose often 114 µM), without a hit: at the top dose activity change, negative = inhibition, most hits filed as inhibitors; further: nearly all actives have a fitted effect of over 70% in size
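Compound inhibition of the preformed complex between 50 nM HP1-beta and 50 nM biotinylated H3K9me3 peptide was read by AlphaScreen. Buffer was PBS pH 7.4 with 0.01% Tween-20. Incubations ran 30 min at room temperature, with 10 ug/mL donor/acceptor beads.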
BAZ2B inh: qHTS Assay for Inhibitors of BAZ2B. Bromodomain adjacent to zinc finger domain protein 2B (Homo sapiens), Q9UIF8. AlphaScreen BAZ2B-H3K14Ac peptide displacement. Potency, µM (highest dose often 114 µM), for inactives: top-dose activity change, negative = inhibition, hits mostly inhibitors. 4.4% of 360,000 active; further: on the % scale 0 is the no-effect control and ±100 the full control effect; nearly all actives have a fitted effect of over 60% in size
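Multi-concentration screen (max 110 uM) measuring displacement of acetylated histone H3 peptide from BAZ2B by AlphaScreen, using 50 nM protein, 50 nM peptide and 10 ug/mL streptavidin donor plus Ni-chelate acceptor beads.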
Sfp inh: qHTS Assay for Inhibitors of Bacillus subtilis Sfp phosphopantetheinyl transferase (PPTase). Biochemical Sfp PPTase activity, qHTS. Potency, µM, without a hit: largest response in the series, negative = inhibition, actives largely listed as inhibitors. 3.5% of 310,000 active. AID 1490, 2009;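 further: the enzyme is Sfp with the accession as filed and its product quenches rhodamine fluorescence; 0% = enzyme reaction without inhibitor and -100% = no enzyme wells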
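Buffer: 50 mM Hepes-Na pH 7.6, 10 mM MgCl2, 0.01% Nonidet P-40, 0.01% BSA. Enzyme 15 nM, pre-exposed to compound 15 min; substrates then added and fluorescence change tracked over 30 min.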
TDP1 block: qHTS Assay for Inhibitors of Tyrosyl-DNA Phosphodiesterase (TDP1). Tyrosyl-DNA phosphodiesterase 1 (Homo sapiens), Q9NUW8. recombinant TDP1, AlphaScreen DNA substrate cleavage. Potency, µM (doses to about 130 µM), for the others: at the top dose activity change, negative = inhibition, actives largely listed as inhibitors. 0.28% of 350,000 active. AID 485290, 2010; further: on the % scale 0 is the no-effect control and ±100 the full control effect; nearly all actives have a fitted effect of over 40% in size
Target sequence (Q9NUW8 whole entry, looked up): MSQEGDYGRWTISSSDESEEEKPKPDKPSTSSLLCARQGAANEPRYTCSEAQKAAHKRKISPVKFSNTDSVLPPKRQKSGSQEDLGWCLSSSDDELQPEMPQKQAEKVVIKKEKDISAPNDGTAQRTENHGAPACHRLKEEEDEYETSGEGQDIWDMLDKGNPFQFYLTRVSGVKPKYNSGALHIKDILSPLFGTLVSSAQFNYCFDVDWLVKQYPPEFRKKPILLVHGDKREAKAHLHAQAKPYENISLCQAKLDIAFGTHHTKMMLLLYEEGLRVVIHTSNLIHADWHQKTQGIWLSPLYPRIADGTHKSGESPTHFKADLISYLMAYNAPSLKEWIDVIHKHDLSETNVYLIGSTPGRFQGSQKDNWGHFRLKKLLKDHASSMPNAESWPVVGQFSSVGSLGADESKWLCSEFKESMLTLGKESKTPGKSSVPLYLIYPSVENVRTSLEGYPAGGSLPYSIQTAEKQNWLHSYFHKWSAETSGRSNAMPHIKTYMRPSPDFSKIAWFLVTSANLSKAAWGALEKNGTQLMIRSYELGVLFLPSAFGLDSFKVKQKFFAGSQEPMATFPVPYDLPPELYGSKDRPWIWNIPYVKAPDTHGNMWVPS
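Enzyme-compound mixtures sat 15 min at room temperature, followed by a 5 min reaction with 15 nM final substrate and 10 min with AlphaScreen beads. Recombinant human Tdp1 was used at 1 nM final.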
JMJD2A Tudor inh: qHTS Assay for Inhibitors of JMJD2A-Tudor Domain. Potency, µM (titrated, usually from 114 µM), without a hit: at the highest dose activity change, negative = inhibition, most hits filed as inhibitors. AlphaScreen JMJD2A-Tudor / H3K4me3 peptide binding. 4.4% of 390,000 active. AID 504339, 2011. Lysine-specific demethylase 4A (Homo sapiens), O75164; further: on the % scale 0 is the no-effect control and ±100 the full control effect; nearly all actives have a fitted effect of over 50% in size
G9a inh: qHTS Assay for Inhibitors of Histone Lysine Methyltransferase G9a | Histone-lysine N-methyltransferase EHMT2 (Homo sapiens), Q96KQ7 | G9a H3K9 monomethylation, AlphaScreen, 2 h | 8.8% of 350,000 active | Potency, µM (highest dose often 102 µM), for inactives: at the highest dose activity, negative = inhibition, actives largely listed as inhibitors | AID 504332, 2011; further: on the % scale 0 is the no-effect control and ±100 the full control effect; nearly all actives have a fitted effect of over 75% in size
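AlphaScreen read-out: biotin-H3K9 peptide (500 nM) methylation by 20 nM enzyme with 20 uM SAM, 2 h at room temperature after 15 min compound preincubation; anti-monomethyl H3K9 antibody plus donor/acceptor beads, 10 min dark.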
* marks the source's active call; other numbers are inactive results; ? = inconclusive; . = no result given; [ ] = another dose, or the depositor's remark. Only some compounds are listed: those with a hit (about 12% of all), similar ones and a draw of the others. The call rests on the fitted dose curve; in most records, active means well fitted curve in the direction sought with a large enough effect; inconclusive means small, poorly fitted or top-dose-only effect, or another doubt; inactive means no such curve, though single readings can be large; an effect the other way counts as inactive or inconclusive. Potency means the concentration at half of the fitted maximal effect.

SMILES	HP1b binding inh	BAZ2B inh	Sfp inh	TDP1 block	JMJD2A Tudor inh	G9a inh
CC1=C(C#N)c2nc(N)c(C#N)c(C)c2/C1=C\c1ccc(C)cc1	.	?	35.5µM*	9.6%	.	-3.1%[0.501 µM]
CC(C)(C)Sc1ccc2nc3c(n2c1)CCCC3	3.9%	?	-11.7%	-7.9%	-29.8%	50.1µM*
O=C(N/N=C/c1ccc(O)cc1O)/C(=C/c1ccccc1)CCO	11.9%	-38.7%	25.8%	8.1%	79.4µM*	45.8%[59 µM]
CN1CCN(S(=O)(=O)c2cccc(C(=O)NC3(C)CCS(=O)(=O)C3)c2)CC1 (stereo not given)	15.2%	-1.9%	.	0.4%	-4.5%	-3.6%[12.7 µM]
COc1ccccc1C(=O)N(CCN(C)C)c1nc2cc(C)cc(C)c2s1	3.1%	.	1.7%	5.8%	?	?
COc1ccc(N/C(=C2\CCCC2=O)C2CCCCC2)cc1	-11.1%	.	.	.	56.2µM*	.
COc1ccc(OC)c2c(=O)cc(C(=O)O)[nH]c12	-2.4%	?	-23.7%	.	79.4µM*	25.1µM*
CC(C)CCNC(=O)CSc1nc2ccccc2nc1Cc1ccccc1	19.8%[57 µM]	1.5%	.	5.4%	-4.9%	21.1%[59 µM]
Cc1ccc(OCCN2CCOCC2)cc1C	37.6%	1.7%	-6.4%	3.3%	-9.7%	-1.1%
O=C(CSc1ncnc2ccccc12)c1ccco1	?	-21.8%	20µM*	-2.3%	?	12.6µM*
CC(C)(C)C(=O)NC(=S)Nc1sc2c(c1C#N)CCCCC2	4.0%	-34.2%	44.7µM*	2.6%	-13.0%	?
COc1cc(C(=O)NCC2CCCO2)ccc1OCc1ccccc1Cl (stereo not given)	22.7%	8.6%	3.8%	2.1%	-7.3%	.
Cc1cccc(NC(=O)c2ccc3nc(CCc4ccccc4)oc3c2)c1C	8.2%[57 µM]	-21.5%	.	-4.1%	-11.8%	-1.9%[59 µM]
NC(=O)CC(NC(=O)Cc1cccc2ccccc12)c1ccc(NCCCN2CCCC2=O)c([N+](=O)[O-])c1 (stereo not given)	28.6%	-34.3%	12.0%	.	-29.3%	70.8µM*
Cc1cccc(OCc2nnc(-c3ccc(F)cc3)o2)c1	115.1%	62.4%	.	-13.2%	58.8%	5.4%[12.7 µM]
COc1ccc2c3c(c(=O)oc2c1)C1O[C@](c2ccsc2)(Cc2ccccc21)O3	.	?	-4.9%	.	.	.
CCOc1ccc(-c2nnc3ccc(SCC(=O)N4CCN(c5ccccc5)CC4)nn23)cc1	68.2%	.	.	.	-3.7%	.
CCOc1ccccc1NC(=O)c1cc2c(=O)oc3ccccc3c2s1	50.1%	14.8%[57.1 µM]	.	4.2%	-26.2%	3.4%[59 µM]
Cc1cccc(NC(=O)CN2C(=O)S/C(=C\c3ccc(-c4cccc(C(=O)O)c4C)o3)C2=O)c1	?	?	-16.7%	25.1µM*	79.4µM*	12.6µM*
O=C(NCCCNC(=O)c1cncc(O)c1)c1cncc(O)c1	35.2%	?	1.2%	2.6%	-2.3%[11.4 µM]	50.1µM*
Cc1ccc2nc(N(Cc3cccnc3)C(=O)c3cccs3)sc2c1	18.9%	-7.0%	.	5.2%	-8.1%	15.8%[59 µM]
CN(C)c1ccc(NC(=O)CN2C(=O)c3ccccc3Sc3ccc(C(=O)N4CCCC4)cc32)cc1	-16.2%	?	.	7.6%	?	4.47µM*
CN(C)c1ccc(/C=N/N2C(=S)SC(C)(C)C2N(O)C(=O)Nc2ccc([N+](=O)[O-])cc2)cc1 (stereo not given)	?	?	19.2%	9.3%	56.2µM*	15.7%[12.7 µM]
Cc1nc(N=Nc2ccc(O)cc2)n[nH]1	36.9%	?	?	.	6.5%	-119.4%[59 µM]
Cc1[nH]c2ccc(C(=O)OC(C)C(=O)NC3CCCCC3C)cc2c1C (stereo not given)	46.9%	-5.8%	.	-2.3%	-11.3%	10.1%[12.7 µM]
